Data as given in ChEMBL document CHEMBL3988442, “University of Dundee, Small-Polar-MMV Screening Library” (2021).
Screen size: about 66,000 compounds; about 960 (1.5%) showed an effect of 50% or more. The sample holds strong results, similar compounds and a random draw of the others, so the mix is not that of the screen.

System: Trypanosoma brucei
Assay: Trypanosoma brucei 72 hour study
Format: functional, organism-based
Design: scale not given: in the data most compounds retested in dose-response had high values

SMILES | Percent Effect (30 µM, 30.03 µM) [%] | Percent Effect (30.3 µM, […]) [%]
COCCN1CC[C@H](OC)[C@@H]1Cc1ccccc1.O=C(O)C(F)(F)F | -24.73 | –
Cc1n[nH]cc1CNC1(c2ccc(F)cc2)CCCC1 | – | -110.9
Cc1ccc(OCc2nnc(SCC3CCCN(C)C3)o2)cc1 (stereo unspecified) | – | -4.572
Cc1oncc1C(=O)N1CC[C@H]2[C@H](C[C@@H](CN(C)C)N2CC2CC2)C1.O=C(O)C(F)(F)F.O=C(O)C(F)(F)F | – | -0.8006
CC(C)C(=O)N1CCC(n2nc(-c3ccco3)ccc2=O)CC1 | – | -15.18
CCN(C)c1ncnc2c1CCN(C(=O)Cc1ccccn1)CC2.O=C(O)C(F)(F)F | -43.42 | –
CCn1cc(-c2cc(-c3cc(CN(C)C)cs3)nc(N)c2C#N)c(C)n1 | -4.566 | –
COc1cc(N2C[C@@H]3COC[C@]3(COCc3ccncc3)C2)ncn1.O=C(O)C(F)(F)F.O=C(O)C(F)(F)F | -12.8 | –
CCNc1ccnc(N2Cc3cnc(CC(C)C)nc3C2)n1 | 7.855 | –
Cn1nc(C(=O)NCc2ccccn2)c2c1CCS(=O)(=O)C2 | 63.28 | –
COc1ccccc1CC1CCN(C(=O)CCN2CCOC2=O)CC1 | – | 4.544
CC(C)C(=O)N1CC[C@H]2N(C)CC[C@@]2(C(=O)Nc2cccnc2)CC1.O=C(O)C(F)(F)F.O=C(O)C(F)(F)F | – | -93.75
O=S(=O)(CCNCc1cc(O)c2cc(F)ccc2n1)N1CCCC1 | 71.96 | –
Cc1nc(-c2ccccc2)sc1C(=O)N(C1CC1)C1CC(=O)NC1=O (stereo unspecified) | 37.33 | –
CCCS(=O)(=O)N1CCO[C@H]2[C@@H](Oc3cccnc3)CC[C@@H]21.O=C(O)C(F)(F)F | – | -3.605
Nc1ncc(CN2CCC(O)(c3ccccc3F)CC2)cn1 | – | -5.013
O=C(O)C(F)(F)F.O=C([C@@H]1C[C@@H]2CCN(C3CCOCC3)C[C@@H]2O1)N1CCCC1 | – | -37.65
CCOC(=O)[C@]12CCCN(Cc3ccco3)C[C@H]1CN(S(C)(=O)=O)C2.O=C(O)C(F)(F)F | – | 4.884
CN1CCNC(Cc2ccc(-c3ccncc3)cc2)C1=O.Cl (stereo unspecified) | – | -41.95

SMILES | Percent Effect (30 µM, 30.03 µM) [%] | Percent Effect (30.3 µM, […]) [%]
Cc1nc(-c2ccccc2)cc(C2CCNCC2)n1.Cl | – | -24.18
COCC1N(S(=O)(=O)c2cn(C)cn2)[C@H]2CC[C@]1(O)CC2 (stereo partly specified) | – | -23.23
Cn1cc(CN2CCC(F)(F)C3(CCN(c4cccc(F)c4)C3)C2)cn1 (stereo unspecified) | – | 99.39
Cc1noc(C)c1CN1CC[C@@H](OCC2CC2)[C@@H](Cc2ccccc2)C1.O=C(O)C(F)(F)F | 12.8 | –
CN(C)c1nc2c(c(N3CCc4ccccc4C3)n1)CCNC2 | 100.4 | –
CCc1noc(CNCCn2cc(C)cn2)n1 | – | -10.46
CC(C)c1noc(CCNC(=O)NCC2COc3ccccc3O2)n1 (stereo unspecified) | -35.89 | –
Cc1ccc(-c2nc(CN3C[C@@H](C)NC[C@@H]3C)c(C)o2)s1 | – | 11.25
Cn1cccc1C(=O)N1C[C@H]2CN(Cc3cccc(F)c3)C[C@H]2C1.O=C(O)C(F)(F)F | – | -14.05
CN1CCCc2c1nc1c(c2N)CCCC1.O=C(O)C(=O)O | – | 6.357
O=C(O)C(F)(F)F.O=C(O)C(F)(F)F.O=C(c1ccncc1)N1CCC2(CC1)CCN(Cc1ccccn1)C2=O | -9.957 | –
COc1cc(C(=O)N2C[C@H]3CC[C@@H]2CN(Cc2cscn2)C3)ccn1 | 1.07 | –
CCS(=O)(=O)N1CCC2(CC1)CN(CC1CCOC1)c1ccccc12.O=C(O)C(F)(F)F (stereo unspecified) | – | 14.83
CCn1nc(C)c(-c2cncn2CCN(C)C2CCCC2)c1C.Cl | – | -4.685
Cc1ccc(C)c(-n2cc(CN3CC[C@@H](O)C3)c(-c3ccccc3)n2)c1 | – | 100.3
O=C(NCC1CC1)[C@@H]1CC[C@@H]2[C@@H](CCN2Cc2ccco2)O1.O=C(O)C(F)(F)F | – | -31.37
CN(Cc1ccccn1)C1COC2(CCN(Cc3cccnc3)CC2)C1 (stereo unspecified) | -2.463 | –
COc1cccc(Nc2nc(C3CCNCC3)c3sc(C)c(C)n23)c1.Cl | – | 63.57
O=C(O)C(F)(F)F.c1ccc2c(c1)N(CC1CCOC1)CC21CCN(c2cnccn2)CC1 (stereo unspecified) | – | 99.95

SMILES | Percent Effect (30 µM, 30.03 µM) [%] | Percent Effect (30.3 µM, […]) [%]
CCN1C(=O)CC[C@]12CC[C@@H](NC(=O)c1cnccn1)CC2 | – | -18.7
CC1c2ncc(COc3cccnc3)n2CCN1Cc1cnn(C)c1.O=C(O)C(F)(F)F.O=C(O)C(F)(F)F (stereo unspecified) | – | 2.727
CCc1ccc(CN2CCCCC2c2n[nH]cc2-c2cc(C)no2)cc1.Cl (stereo unspecified) | – | 53.31
Nc1ncc(-c2ccc(NC(=O)[C@@H]3CCCCN3)cc2)cn1 | – | 8.453
CC(C)CCN1C[C@H]2C[C@H](C(=O)NCc3ccccc3)[C@@H](C1)O2.O=C(O)C(F)(F)F | 29.18 | –
Cl.c1ccc(CCNc2cccc(C3CCCNC3)n2)cc1 (stereo unspecified) | – | 66.04
Cc1cc(C)c(CNC(=O)NCc2ccc(F)c(C)c2)c(=O)[nH]1 | – | -14.44
CC(=O)Nc1ccc(CCC2(NC(=O)C3CC3)CCCCC2)cn1 | – | 1.37
Cc1cc(C2NC(=O)CN2Cc2ccc(Br)cc2)cc(C)c1O (stereo unspecified) | 94.42 | –
O=C(COC[C@@]12CCC[C@@H]1CN(C1CCC1)C2)N1CCCC1.O=C(O)C(F)(F)F | – | -61.71
Cc1cc(C)cc(OCC(O)CN2CCN(c3nccs3)CC2)c1 (stereo unspecified) | -27.85 | –
CCOCC1CN(c2ccncn2)Cc2cnn(CC)c21.O=C(O)C(F)(F)F.O=C(O)C(F)(F)F (stereo unspecified) | 24.08 | –
Cc1ncc(CN2CCCC(O)(c3ccc(F)cc3)CC2)n1C.O=C(O)CC(O)(CC(=O)O)C(=O)O (stereo unspecified) | – | 5.795
COCC(=O)NC[C@]12COC[C@H]1CN(Cc1ccc3c(c1)OCO3)C2.O=C(O)C(F)(F)F | – | 5.113
O=C(c1cnn(-c2ccccc2F)c1)N1CCN(CCO)CC1 | 1.358 | –
Cl.c1cnc2c(c1)cc(C1CCOCC1)n2CCN1CCOCC1 | – | 3.621
COc1cccc(Nc2nc(C3CCCNC3)c3ccccn23)c1.Cl (stereo unspecified) | – | -1.342
CCCC1c2cccn2CCN1C(=O)Cn1cnc2sc(C)cc2c1=O (stereo unspecified) | – | -9.094
